Measured values: PubChem BioAssay AID493169 (National Center for Advancing Translational Sciences (NCATS), 2011)
Results filed as inconclusive are left out. A number with no mark means an inactive call. The call rests on the fitted dose curve; in most records, active means well fitted inhibition curve with a large enough effect; inconclusive means small, poorly fitted or top-dose-only effect; inactive means flat fitted curve, though single readings scatter.

assay: CHOP2 Reporter Counterscreen Assay for Inhibitors of Ubiquitin-specific Protease USP2a; conditions: purified enterokinase, fluorogenic substrate, 485/531 nm; series mostly up to 38.3 µM; activity change, negative = inhibition: at the top concentration;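 further: activated enterokinase alone at 50 pM in a cell-free format rather than USP2a or CHOP2; nearly all actives have a fitted effect of over 55% in size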
In short: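 Fluorescence (485/531 nm) read 10 min after adding 25nM reporter substrate to 50 pM activated EK preincubated 30 min RT with compound; Tris pH 8.0/CaCl2/CHAPS buffer. Data normalized to buffer-alone inhibition; concentration-response curves fitted.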
On the % scale 0 is the no-effect control and ±100 the full control effect.

| Structure (SMILES) | activity change, negative = inhibition [%] |
| --- | --- |
| COc1ccc(-c2csc(Nc3ccc(S(=O)(=O)Nc4cc(OC)nc(OC)n4)cc3)n2)cc1 | -19 |
| O=C(CSc1nnc(SCc2ccccc2)s1)N/N=C/c1c[nH]c2ccccc12 | -4.05 |
| CC(C)(C)[C@H]1COC(=O)[C@@H](Cc2ccc(F)cc2)C/C=C\C[C@@H](CC(=O)N[C@H](CO)Cc2ccccc2)C(=O)N1 | -3.42 |
| Cc1ccc(-c2c(C#N)c(N)nc3c2CCCCC3)o1 | 1.52 |
| CC1(C(=O)O)Sc2[nH]c(=O)sc2C2c3ccccc3OC(=O)C21 (stereo unspecified) | -1.3 |
| CCC(CO)Oc1cc(NCc2cccc(C)c2)c2ncn(C(C)C)c2c1 (stereo unspecified) | 0.286 |
| CCOC(=O)C1CCCN(CC(=O)Nc2c(C(=O)OC)[nH]c3ccc(C)cc23)C1 (stereo unspecified) | -2.91 |
| Cc1onc(-c2ccccc2)c1C(=O)N1CCN(C)CC1 | 1.29 |
| Cc1noc(/C=C/NCc2cccnc2)c1S(=O)(=O)N(C)CC(=O)N1CCc2ccccc21 | -1.33 |
| CCC(=O)c1ccc(OCC(=O)NC2CCN(Cc3ccccc3)CC2)cc1 | -0.493 |
| CN1CCN(Cc2c(O)ccc3c(=O)c(Oc4ccccc4Cl)c(C(F)(F)F)oc23)CC1 | 5.85 |
| COc1cccc(NC(=O)CSc2nncn2-c2ccccn2)c1 | 1.46 |
| COc1ccc(-n2c(=S)[nH]c3cc(C(=O)Nc4cc(OC)c(OC)c(OC)c4)ccc3c2=O)c(OC)c1 | -0.87 |
| COc1c(/C=C2\SC(=Nc3ccccc3Cl)NC2=O)cccc1[N+](=O)[O-] | -9.15 |
| COc1ccc(Cl)cc1S(=O)(=O)Nc1cccc(C(=O)O)c1 | -0.065 |
| CN(C)C=Nc1ncc2c3ccccc3n(CCN(C)C)c2c1C#N | -3.87 |
